Measured values from PubChem BioAssay.
Measured potencies and affinities stand elsewhere. Results filed as inconclusive are left out. Activity calls are given as the source filed them. Unless noted, how the calls were made is not given here.

Tests used:
[1] = RMG-1 ovarian cancer cell viability loss – cherry-pick, dose response (AID 687029;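 active means signal drop whose fitted half-maximal concentration is at most twice the top valid dose, in every test run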;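 further: cells exposed to compound for 96 hours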); conditions: RMG-1 viability, CellTiterGlo ATP luminescence, 96 h; series mostly up to 35 µM
[2] = IOSE-T80 viability loss, PAX8-independent line – cell-based, cherry-pick, selectivity assay for PAX8 inhibitor project, dose response (AID 687032;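 active means fitted half-maximal concentration for viability loss no higher than twice the top valid dose, in every repeat run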;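 further: cells exposed to compound for 96 h before reading; 0% = neutral control wells and -100% = 2 µM mitoxantrone kill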); conditions: CellTiterGlo ATP luminescence, 96 h; series mostly up to 35 µM
[3] = CMV-driven luciferase expression suppression in HEK293 – cell-based, luminescence, dry powder, counter-screen for Pax8 inhibitor project, dose response (AID 743020;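 active means signal-lowering compounds whose fitted half-maximal concentration is at or below twice the top tested dose in every run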;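 further: HEK293 cells stably expressing the CMV luciferase reporter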); conditions: HEK293 CMV-luciferase reporter, SteadyGlo luminescence, 24 h; series mostly up to 35 µM
[4] = general cell-killing toxicity readout – plate reader, dry powder samples, cytotoxicity control for PAX8 inhibitor project, dose response (AID 743021); conditions: cell line, non-specific cytotoxicity counter-screen; series mostly up to 35 µM
[5] = IGROV1 cell killing – plate reader, dry powder samples, PAX8 inhibitor project, dose response (AID 743043); conditions: IGROV1 ovarian cancer cell cytotoxicity; series mostly up to 35 µM;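 further: more negative means fewer viable cells or more cytotoxicity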
[6] = OVCAR-3 cell viability loss – plate reader, dry powder samples, PAX8 inhibitor project, dose response (AID 743044); conditions: NIH:OVCAR-3 ovarian cancer cell viability; max activity: at 35 µM, stronger effect = lower value unless noted; series mostly up to 50 µM
[7] = toxicity toward immortalized ovarian surface epithelium – cell-based, plate reader, dry powder samples, cytotoxicity control for PAX8 inhibitor project, dose response (AID 743045); conditions: IOSE-T80 ovarian epithelial cells; series mostly up to 35 µM;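 further: 0% = neutral control median and -100% = positive control median; more negative values mean more cell killing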
[8] = A2780 cell killing – plate reader, dry powder samples, cytotoxicity control, dose response (AID 743046); conditions: A2780 ovarian cancer cytotoxicity; series mostly up to 35 µM;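 further: 0% = neutral control wells and -100% = cytotoxic reference compound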
[9] = OVCAR8 cell viability loss – plate reader, dry powder samples, PAX8 project, dose response (AID 743197); conditions: series mostly up to 35 µM

Measured: max activity

C[C@@H]1CCCCO[C@H](CN(C)Cc2ccc(C(F)(F)F)cc2)[C@H](C)CN([C@@H](C)CO)C(=O)c2cc(NC(=O)Nc3ccc(F)cc3)ccc2O1
inactive: [1] | [2] | [3] | [4] | [5] | [6] -17.3% | [7] | [8] | [9]

C[C@@H]1CN([C@@H](C)CO)C(=O)c2cc(NC(=O)c3ccccc3)ccc2O[C@@H](C)CCCCO[C@H]1CN(C)Cc1ccc(C(F)(F)F)cc1
inactive: [1] | [2] | [3] | [4] | [5] | [6] -28.2% [at 0.26 µM, stronger effect = lower value] | [7] | [8] | [9]

C[C@H](O)C#Cc1ccc2c(c1)O[C@H](CN(C)Cc1ccc(-c3ccccc3)cc1)[C@@H](C)CN([C@H](C)CO)S2(=O)=O
inactive: [1] | [2] | [3] | [4] | [5] | [6] 15.2% [at 16 µM, stronger effect = lower value] | [7] | [8] | [9]

C[C@@H]1CN([C@@H](C)CO)C(=O)c2cc(NS(=O)(=O)c3ccccc3)ccc2O[C@@H](C)CCCCO[C@@H]1CN(C)Cc1ccc(C(F)(F)F)cc1
inactive: [1] | [2] | [3] | [4] | [5] | [6] -5.59% | [7] | [8] | [9]

C[C@@H]1CN([C@H](C)CO)C(=O)Cc2cc(NC(=O)Nc3ccc(F)cc3)ccc2O[C@@H]1CN(C)Cc1ccc(Cl)c(Cl)c1
inactive: [1] | [2] | [3] | [4] | [5] | [6] 27.5% | [7] | [8] | [9]

C[C@H]1CCCCO[C@H](CN(C)C(=O)Nc2ccc(C(F)(F)F)cc2)[C@@H](C)CN([C@@H](C)CO)C(=O)c2cc(NC(=O)c3ccncc3)ccc2O1
inactive: [1] | [2] | [3] | [4] | [5] | [6] -23.2% [at 0.26 µM, stronger effect = lower value] | [7] | [8] | [9]

C[C@H](CO)N1C[C@H](C)[C@@H](CN(C)Cc2ccc(-c3ccccc3)cc2)Oc2ccc(NC(=O)Cc3ccccc3)cc2CC1=O
inactive: [1] | [2] | [3] | [4] | [5] | [6] -13.7% [at 0.5 µM, stronger effect = lower value] | [7] | [8] | [9]

O=C(C[C@H]1CC[C@@H]2[C@H](COC[C@@H](O)CN2Cc2ccc(F)cc2)O1)NCc1ccccc1Cl
inactive: [1] | [2] | [3] | [4] | [5] | [6] 64.7% | [7] | [8] | [9]

C[C@@H]1CN([C@@H](C)CO)C(=O)c2cc(N(C)C)ccc2O[C@@H]1CN(C)Cc1ccc(Oc2ccccc2)cc1
inactive: [1] | [2] | [3] | [4] | [5] | [6] -18.3% | [7] | [8] | [9]

O=C(c1ccc(F)cc1)N1C[C@@H]2N[C@H](C1)C2c1ccc(-c2ccc(F)cc2)cc1 (stereo not given in full)
inactive: [1] | [2] | [3] | [4] | [5] | [6] -17.2% [at 4.2 µM, stronger effect = lower value] | [7] | [8] | [9]

C[C@@H]1CCCCO[C@@H](CN(C)Cc2ccccc2)[C@@H](C)CN([C@H](C)CO)C(=O)c2cc(NC(=O)Nc3ccc(C(F)(F)F)cc3)ccc2O1
inactive: [1] | [2] | [3] | [4] | [5] | [6] -13.2% | [7] | [8] | [9]

C[C@@H]1CN([C@@H](C)CO)C(=O)c2cc(NS(=O)(=O)c3ccc(Cl)cc3)ccc2O[C@@H](C)CCCCO[C@H]1CN(C)Cc1ccc(C(F)(F)F)cc1
inactive: [1] | [2] | [3] | [4] | [5] | [6] 22.1% [at 16 µM, stronger effect = lower value] | [7] | [8] | [9]

C[C@@H]1CN([C@@H](C)CO)C(=O)Cc2cc(N(C)C)ccc2O[C@H]1CN(C)Cc1ccc(Oc2ccccc2)cc1
inactive: [1] | [2] | [3] | [4] | [5] | [6] -11.3% [at 4.2 µM, stronger effect = lower value] | [7] | [8] | [9]

Cc1ccc(S(=O)(=O)Nc2ccc3c(c2)CC(=O)N([C@H](C)CO)C[C@H](C)[C@@H](CN(C)Cc2ccc(Cl)c(Cl)c2)O3)cc1
inactive: [1] | [2] | [3] | [4] | [5] | [6] 29.2% [at 0.26 µM, stronger effect = lower value] | [7] | [8] | [9]

C[C@@H]1CN([C@H](C)CO)C(=O)c2c(c3ccccc3n2C)-c2ccccc2CO[C@@H]1CN(C)C
inactive: [1] | [2] | [3] | [4] | [5] | [6] 18.1% [at 0.5 µM, stronger effect = lower value] | [7] | [8] | [9]

C[C@@H]1CCCCO[C@H](CN(C)Cc2ccc(Cl)c(Cl)c2)[C@@H](C)CN([C@@H](C)CO)C(=O)c2cc(NS(=O)(=O)c3ccc(Cl)cc3)ccc2O1
inactive: [1] | [2] | [3] | [4] | [5] | [6] -6.91% [at 4.2 µM, stronger effect = lower value] | [7] | [8] | [9]

C[C@H](CO)N1C[C@H](C)[C@H](CN(C)C(=O)NC2CCCCC2)OCCCC[C@H](C)Oc2ccc(NC(=O)Nc3ccc(C(F)(F)F)cc3)cc2C1=O
inactive: [1] | [2] | [3] | [4] | [5] | [6] 11.8% [at 2.1 µM, stronger effect = lower value] | [7] | [8] | [9]

C[C@@H]1CCCCO[C@H](CN(C)C(=O)Nc2ccc(C(F)(F)F)cc2)[C@@H](C)CN([C@@H](C)CO)C(=O)c2cc(NS(=O)(=O)c3cccs3)ccc2O1
inactive: [1] | [2] | [3] | [4] | [5] | [6] -19.5% [at 4.2 µM, stronger effect = lower value] | [7] | [8] | [9]

C[C@@H]1CN([C@H](C)CO)C(=O)c2cc(NC(=O)c3ccccc3)ccc2O[C@@H](C)CCCCO[C@H]1CN(C)Cc1ccc(C(F)(F)F)cc1
inactive: [1] | [2] | [3] | [4] | [5] | [6] -5.41% [at 0.5 µM, stronger effect = lower value] | [7] | [8] | [9]

C[C@H]1CN([C@@H](C)CO)C(=O)c2ccccc2-c2ccccc2CO[C@H]1CN(C)S(=O)(=O)c1ccc(C(F)(F)F)cc1
inactive: [1] | [2] | [3] | [4] | [5] | [6] 11.8% [at 4.2 µM, stronger effect = lower value] | [7] | [8] | [9]

C[C@@H]1CCCCO[C@H](CN(C)S(=O)(=O)c2ccc(Cl)cc2)[C@@H](C)CN([C@@H](C)CO)C(=O)c2cc(NC(=O)CCC(F)(F)F)ccc2O1
inactive: [1] | [2] | [3] | [4] | [5] | [6] 17.2% [at 2.1 µM, stronger effect = lower value] | [7] | [8] | [9]

O=C(C[C@@H]1CC[C@@H]2[C@H](COC[C@H](O)CN2S(=O)(=O)c2cccc(Cl)c2)O1)Nc1ccc(-c2ccccc2)cc1
inactive: [1] | [2] | [3] | [4] | [5] | [6] -18.5% | [7] | [8] | [9]

C[C@@H]1CN([C@@H](C)CO)C(=O)c2c(c3ccccc3n2C)-c2ccccc2CO[C@H]1CN(C)C(=O)Nc1ccc2c(c1)OCO2
inactive: [1] | [2] | [3] | [4] | [5] | [6] -21.8% [at 16 µM, stronger effect = lower value] | [7] | [8] | [9]

C[C@@H]1CCCCO[C@@H](CN(C)Cc2ccc(C(F)(F)F)cc2)[C@H](C)CN([C@@H](C)CO)C(=O)c2cc(NS(=O)(=O)c3ccccc3)ccc2O1
inactive: [1] | [2] | [3] | [4] | [5] | [6] 11.3% [at 2.1 µM, stronger effect = lower value] | [7] | [8] | [9]

C[C@@H]1CCCCO[C@H](CN(C)C(=O)c2ccccc2)[C@@H](C)CN([C@@H](C)CO)C(=O)c2cc(NC(=O)Nc3ccc(C(F)(F)F)cc3)ccc2O1
inactive: [1] | [2] | [3] | [4] | [5] | [6] 20.2% [at 2.1 µM, stronger effect = lower value] | [7] | [8] | [9]

Cc1ccc(S(=O)(=O)Nc2ccc3c(c2)C(=O)N([C@@H](C)CO)C[C@@H](C)[C@@H](CN(C)Cc2ccc(C(F)(F)F)cc2)OCCCC[C@H](C)O3)cc1
inactive: [1] | [2] | [3] | [4] | [5] | [6] -14.9% [at 2.1 µM, stronger effect = lower value] | [7] | [8] | [9]

C[C@@H]1CN([C@@H](C)CO)C(=O)Cc2cc(NC(=O)Nc3ccc(C(F)(F)F)cc3)ccc2O[C@H]1CN(C)Cc1ccc(Cl)c(Cl)c1
inactive: [1] | [2] | [3] | [4] | [5] | [6] 9.21% [at 0.26 µM, stronger effect = lower value] | [7] | [8] | [9]

Cc1ccc(S(=O)(=O)Nc2ccc3c(c2)C(=O)N([C@H](C)CO)C[C@H](C)[C@H](CN(C)C(=O)c2ccccc2)OCCCC[C@H](C)O3)cc1
inactive: [1] | [2] | [3] | [4] | [5] | [6] -23.6% | [7] | [8] | [9]

C[C@@H]1CN([C@H](C)CO)C(=O)c2cc(NC(=O)Nc3ccc(F)cc3)ccc2O[C@@H](C)CCCCO[C@H]1CN(C)Cc1ccc(Cl)c(Cl)c1
inactive: [1] | [2] | [3] | [4] | [5] | [6] 26% | [7] | [8] | [9]

C[C@H]1CCCCO[C@H](CN(C)S(=O)(=O)c2ccc(Cl)cc2)[C@@H](C)CN([C@@H](C)CO)C(=O)c2cc(NS(=O)(=O)c3ccc(Cl)cc3)ccc2O1
inactive: [1] | [2] | [3] | [4] | [5] | [6] -21.5% | [7] | [8] | [9]

COc1ccc(S(=O)(=O)N(C)C[C@H]2Oc3ccc(NC(=O)Nc4ccc(C(F)(F)F)cc4)cc3CC(=O)N([C@H](C)CO)C[C@@H]2C)cc1
inactive: [1] | [2] | [3] | [4] | [5] | [6] 26.7% [at 16 µM, stronger effect = lower value] | [7] | [8] | [9]

Cc1ccc(S(=O)(=O)Nc2ccc3c(c2)C(=O)N([C@@H](C)CO)C[C@H](C)[C@@H](CN(C)C(=O)Nc2ccc(C(F)(F)F)cc2)OCCCC[C@H](C)O3)cc1
inactive: [1] | [2] | [3] | [4] | [5] | [6] -5.62% | [7] | [8] | [9]

C[C@H](CO)N1C[C@H](C)[C@H](CN(C)C(=O)NC2CCCCC2)Oc2cc(C#Cc3ccc(F)cc3)ccc2S1(=O)=O
inactive: [1] | [2] | [3] | [4] | [5] | [6] -20.7% | [7] | [8] | [9]

C[C@H](CO)N1C[C@H](C)[C@@H](CN(C)Cc2ccc(C(F)(F)F)cc2)Oc2ccc(NS(=O)(=O)c3ccc(F)cc3)cc2CC1=O
inactive: [1] | [2] | [3] | [4] | [5] | [6] 24.7% [at 16 µM, stronger effect = lower value] | [7] | [8] | [9]

COc1ccc(S(=O)(=O)Nc2ccc3c(c2)CC(=O)N([C@H](C)CO)C[C@H](C)[C@@H](CN(C)Cc2ccc(-c4ccccc4)cc2)O3)cc1
inactive: [1] | [2] | [3] | [4] | [5] | [6] 36.7% [at 2.1 µM, stronger effect = lower value] | [7] | [8] | [9]
